Screening results as filed in PubChem.
Rows were chosen to be rich in hits. Some 10% of all compounds tested hit in one or more screens of this group.
CCT modulator: High-Throughput Screening for Modulators of Cytosolic Chaperonin Activity | AID 651819, 2012 | activity change, % (concentration not given with the values), hits read low | purified chaperonin ATPase assay, HTRF ADP detection, 30 min | hit rate 0.3% among 360,000; in the data active = activity change below about -30%
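We incubate TRiC, 40 or 20 nM final, with library compounds at 76 uM and 10 uM ATP for 30 min at 37 °C. ADP formed is detected with Transcreener HTRF reagents after 30 min at room temperature.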
MmCpn inh: Inhibitors of TCP-1 ring complex (TRiC) of Methanococcus maripaludis (MmCpn): qHTS. Chaperonin Mm-Cpn (Methanococcus maripaludis). purified Mm-Cpn ATPase, ADP Transcreener TR-FRET. Potency, µM (highest dose often 76.9 µM), hits mostly inhibitors. hit rate 0.031% among 330,000; also: nearly all actives have a fitted effect of over 80% in size
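ATP (10 uM final) was added to archaeal chaperonin (25 nM final) after 10 min exposure to test compound at 37°C; after 30 min further incubation, ADP was detected by competitive TR-FRET.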
PLK1 PBD block: qHTS for Inhibitors of PLK1-PDB (polo-like kinase 1 - polo-box domain): Primary Screen. Plk1 PBD binding of FITC phosphopeptide, fluorescence polarization. Potency, µM, usual class: inhibitors. hit rate 2.8% among 360,000. AID 720504, 2013; also: series mostly up to about 57 µM; nearly all actives have a fitted effect of over 65% in size
G9a block: qHTS Assay for Inhibitors of Histone Lysine Methyltransferase G9a. hit rate 8.8% among 350,000. G9a H3K9 monomethylation, AlphaScreen, 2 h. Histone-lysine N-methyltransferase EHMT2 (Homo sapiens), Q96KQ7. AID 504332, 2011. Potency, µM (doses to about 102 µM), hits mostly inhibitors; also: nearly all actives have a fitted effect of over 75% in size
Target sequence (Q96KQ7 913-1193 limits assumed): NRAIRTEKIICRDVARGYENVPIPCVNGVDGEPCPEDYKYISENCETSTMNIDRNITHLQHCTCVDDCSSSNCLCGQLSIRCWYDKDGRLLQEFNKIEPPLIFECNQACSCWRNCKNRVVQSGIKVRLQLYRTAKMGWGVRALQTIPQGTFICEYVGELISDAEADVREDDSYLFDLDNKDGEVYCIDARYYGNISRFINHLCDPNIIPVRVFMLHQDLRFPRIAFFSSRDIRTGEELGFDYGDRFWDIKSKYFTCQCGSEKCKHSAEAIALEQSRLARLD
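AlphaScreen detection with an anti-monomethyl H3K9 antibody quantified product after a 2 h room-temperature reaction containing 500 nM biotinylated H3K9 peptide, 20 µM SAM and 20 nM enzyme, which had been preincubated 15 min with compound.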
VDR inhibitor: Inhibitors of the vitamin D receptor (VDR): qHTS; hit rate 0.93% among 400,000; AID 504847, 2011; Vitamin D3 receptor (Homo sapiens), P11473; VDR-SRC2-3 peptide fluorescence polarization, 2 h; Potency, µM, most hits filed as inhibitors
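Fluorescence polarization assay of small-molecule disruption of VDR binding to coregulator peptide SRC2-3. Compounds and controls pin-transferred, then read after 2 h incubation at ambient room temperature.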
Sfp PPTase inh: qHTS Assay for Inhibitors of Bacillus subtilis Sfp phosphopantetheinyl transferase (PPTase). Biochemical Sfp PPTase activity, qHTS. AID 1490, 2009. hit rate 3.5% among 310,000. Potency, µM, hits mostly inhibitors. 4'-phosphopantetheinyl transferase ffp (Bacillus subtilis), Q9F4F7;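 also: the enzyme is Sfp with the accession as filed and its product quenches rhodamine fluorescence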
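Compounds were incubated with enzyme (final 15 nM) for 15 min at room temperature before substrate addition started the reaction. Fluorescence at 525 nm excitation, 598 nm emission was recorded immediately and after 30 minutes.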
Each line names hits and unclear results; the compound was inactive in the other large screens. Unless noted, calls follow the shape of the dose curve; as a rule, active = well fitted curve in the direction sought with a large enough effect; inconclusive = small, poorly fitted or top-dose-only effect, or another doubt; inactive = no such curve, though single readings can be large; an effect the other way counts as inactive or inconclusive.

CC1CN(C(=O)c2nn(C)cc2[N+](=O)[O-])CC(C)O1 (stereo unspecified)	PLK1 PBD block 12µM
Clc1nssc1=Nc1ccccc1	PLK1 PBD block 2.4µM, G9a block 2µM, VDR inhibitor 45µM, Sfp PPTase inh 20µM
COc1ccc2[nH]c(=O)c(C(c3nnnn3CC3CCCO3)N3CCc4ccccc4C3)cc2c1 (stereo unspecified)	G9a block inconclusive
COc1ccc2cc1Oc1cc3c(cc1OC)CC[N+](C)(C)C3Cc1ccc(cc1)Oc1c(OC)c(OC)cc3c1C(C2)[N+](C)(C)CC3 (stereo unspecified)	G9a block inconclusive (no result: CCT modulator, MmCpn inh, PLK1 PBD block)
COC(=O)c1ccc(C2/C(=C(\O)c3ccc4c(c3)OCCO4)C(=O)C(=O)N2c2nnc(C)s2)cc1 (stereo unspecified)	G9a block 45µM
CCn1cc(S(=O)(=O)c2ccc(C)cc2C)c(=O)c2cc(F)c(N3CCCCC3)cc21	none (no result: CCT modulator, MmCpn inh, PLK1 PBD block, Sfp PPTase inh)
CO[C@H]1COC(=O)C/C=C\[C@@H](C)COC(=O)[C@@H](CCSC)NC(=O)C/C=C\[C@@H]1C	none (no result: CCT modulator, MmCpn inh, PLK1 PBD block, G9a block, VDR inhibitor)
CN(Cc1ccco1)c1cc(-c2ccoc2)ncn1	VDR inhibitor 28µM, Sfp PPTase inh 32µM (no result: CCT modulator, MmCpn inh, PLK1 PBD block)
COC(=O)c1c(NC(=O)c2ccco2)sc2c1CCN(C(C)C)C2	G9a block 31.6µM
O=C(CSc1nnc2scc(-c3ccccc3)n12)Nc1ccc(Cl)cc1	none (no result: CCT modulator, MmCpn inh, PLK1 PBD block, Sfp PPTase inh)
CCC(C)NCCCOc1ccc(C)cc1OC (stereo unspecified)	G9a block 11.2µM
COc1cccc(N2CCN(C(=O)c3ccc(CSc4nc5ccncc5[nH]4)cc3)CC2)c1	G9a block 13µM
O=C(NC1CCSc2ccccc21)c1cc(S(=O)(=O)N2CCOCC2)ccc1F (stereo unspecified)	none
COC(=O)c1sc(N2C(=O)C(O)=C(C(=O)c3ccc(C)o3)C2c2ccc(OC)c(OC)c2)nc1C (stereo unspecified)	G9a block 32µM, Sfp PPTase inh inconclusive
COC(=O)c1ccccc1NC(=O)Cn1c(=O)n(CCCC(=O)NCc2ccccc2Cl)c(=O)c2ccccc21	none (no result: CCT modulator, MmCpn inh, PLK1 PBD block, Sfp PPTase inh)
Cc1ccc(CNC(=O)c2oc3ccc(S(=O)(=O)N4CCC(C)CC4)cc3c2C)cc1	none (no result: CCT modulator, MmCpn inh, PLK1 PBD block, Sfp PPTase inh)
O=c1c2c(nc3cc(-c4ccc(F)cc4)[nH]n13)CCCC2	none
Cc1ccc(CCNc2ncnc3onc(C)c23)cc1	none (no result: CCT modulator, MmCpn inh, PLK1 PBD block, Sfp PPTase inh)
CNc1ccccc1C(C)(C)c1cc(-c2cccc([N+](=O)[O-])c2)no1	G9a block 31.6µM
COC(=O)CCN(C(C)=O)c1ccc(N)cc1	PLK1 PBD block 27µM, VDR inhibitor inconclusive
O=[N+]([O-])c1ccc(-c2cnc3ccccc3n2)cc1	CCT modulator -38, G9a block inconclusive
Cc1ccccc1NC(=O)CN1C(=O)S/C(=C\c2ccc(-c3cc(C(=O)O)ccc3C)o2)C1=O	G9a block 5µM, Sfp PPTase inh 35µM
COc1ccc(NC2CCCN(C(=O)CCc3ccccc3F)C2)cc1 (stereo unspecified)	G9a block 50µM
CCN(CC)CCOC(=O)c1ccc(Nc2c3c(nc4ccccc24)CCC3)cc1	G9a block inconclusive (no result: CCT modulator, MmCpn inh, PLK1 PBD block, Sfp PPTase inh)
CC(Sc1nncn1C)C(=O)Nc1ccc2ccccc2c1 (stereo unspecified)	G9a block 8.9µM (no result: Sfp PPTase inh)
COc1ccc(-c2nc(CN3CCC(C(=O)NCCCOC(C)C)CC3)c(C)o2)cc1OC	G9a block 8.9µM (no result: CCT modulator, MmCpn inh, PLK1 PBD block, Sfp PPTase inh)
